# Screening data as filed in PubChem.
# Pf growth 48h – inhibits P. falciparum growth in the first generation, 48 h | P. falciparum luciferase growth in erythrocytes, 48 h | AID 504832 | Potency, µM (highest dose often 28.7 µM), without a hit: top-dose activity change, negative = inhibition, actives largely listed as inhibitors | 310,000 compounds, 5.9% hits; note: % is set by controls: 0 for no effect and ±100 for the full control effect
#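 Compounds are pin-transferred into medium, infected erythrocytes (2% hematocrit, 0.1% parasitemia final) are added, and plates sit one parasite generation at 37 C in 5% CO2. Detection reagent is then added and luminescence measured.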
# Pf growth 96h – P. falciparum growth inhibition at 96 hours. P. falciparum luciferase reporter growth, 96 h. Potency, µM (series often up to 28.7 µM), for inactives: at the top dose activity change, negative = inhibition, most hits filed as inhibitors. 320,000 compounds, 6.9% hits. AID 504834; note: % is set by controls: 0 for no effect and ±100 for the full control effect
#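 Infected RBCs, 2% Hct / 0.05% parasitemia final; luciferase-reporter P. falciparum; cpd 96 h, 37 C, 5% CO2; luciferase detection reagent; luminescence.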
# AMA1-RON2 inh – inhibitors of Plasmodium falciparum AMA1-RON2 interaction. 360,000 compounds, 0.2% hits. Potency, µM (doses to about 58.2 µM), for inactives: at the highest dose activity change, negative = inhibition, usual class: inhibitors. AlphaScreen AMA1-biotinylated RON2 peptide binding. AID 720542;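 note: 0% = vehicle wells and -100% = peptide control; nearly all actives have a fitted effect of over 45% in size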
#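 AMA1 (3D7) with his tag at 25 nM final met compounds first, then biotinylated RON2 peptide at 25 nM; detection used donor plus acceptor beads, 10 µg/mL apiece, read by AlphaScreen after 30 min at room temperature.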
# SARS PLpro yeast – inhibitors of SARS-CoV papain-like protease in yeast | S. cerevisiae expressing SARS-CoV PLpro, growth rescue | 330,000 compounds, 0.19% hits | Potency, µM (top dose mostly 32.9 µM), for the others: top-dose activity, positive = growth rescue, hits mostly activators; calls by dose curve; note: 0% is about no effect; nearly all actives have a fitted effect of over 55% in size
# Numbers without * were called inactive; ? = inconclusive; · = no result shown; ! = a repeat was not active; [ ] = dose if it differs, or a comment. A selection: hits, their analogues and other compounds. The true share with any hit is near 9.4%. Unless noted, calls come from the whole dose curve; as a rule, active = well fitted curve in the direction sought with a large enough effect; inconclusive = small, poorly fitted or top-dose-only effect, or another doubt; inactive = no such curve, though single readings can be large; an effect the other way counts as inactive or inconclusive. Potency is the fitted concentration of half-maximal effect.
SMILES,Pf growth 48h,Pf growth 96h,AMA1-RON2 inh,SARS PLpro yeast
CN1OC[C@@H]2CN(Cc3ccc(Cl)cc3)[C@H](c3ccc(N4CCCCC4)cc3)C[C@@H]21,·,·,15.8µM*,·
CCOc1ccccc1CNCCNCC(C)O (centres undefined),-22.9%,9.28µM*,84.3%,0.4%
O=c1c(-c2ccnn2-c2ccc(F)cc2)cnc2n1CCS2,14.8%,·,16.6%,-2.4%
COC(=O)c1c(NC(=O)CSc2nnc(-c3ccco3)n2Cc2ccccc2)sc(C)c1C,·,?,-15.0%,13.9%
COc1ccc(S(=O)(=O)O/N=C2\CCSc3ccc(C)cc32)cc1,2.94µM*,?,-6.1%,5.6%
Cc1ccc(-c2nnn(CC(=O)N(Cc3ccc(F)cc3)C(C(=O)NC3CCCC3)c3ccncc3)n2)o1 (centres undefined),?,-29.2%,11.3%,11.4%
CC(=O)N1CCN(c2ccc(NC(=O)c3ccc(C(C)(C)C)cc3)cc2)CC1,10.4µM*,0.9%,-5.6%,2.9%
Cc1cc2nnc(SCC(=O)Nc3cc(S(=O)(=O)N4CCOCC4)ccc3Cl)n2c2ccccc12,5.22µM*,7.38µM*,8.9%[2.32 µM],13.8%
COc1cccc(C2(O)CC(C(F)(F)F)=NN2C(=O)c2ccccn2)c1 (centres undefined),43.0%,0.522µM*,90.2%,1.2%
CCC(C(=O)NCc1ccco1)n1nc(C)c2c(C)n(-c3ccccc3)nc2c1=O (centres undefined),-13.8%,14.7µM*,-0.9%,-2.6%
CC(=O)c1cccc(Nc2ncnc3ccc(Br)cc23)c1,5.86µM*,-11.5%,36.3%,-2.8%
CCc1cccc(OCC(=O)N(C)CC(=O)Nc2cccc(F)c2)c1,-9.5%,-4.4%,15.1%,-2.5%
CCOc1ccccc1C(=O)Nc1cc(C(=O)NCC(C)C)ccc1Cl,7.38µM*,1.65µM*,·,-1.9%
Cc1ccccc1OCC(O)CNC1CCCC1 (centres undefined),?,?,-3.5%,0.7%
COc1ccc(NC(=O)CN2C(=O)CSc3ccc(S(=O)(=O)N4CCCC4)cc32)cc1OC,?,-15.3%,-6.2%,-2.0%
COc1ccc(NC(=O)N(Cc2cccnc2)Cc2ccccc2Cl)c(OC)c1,·,·,-7.1%,·
O=C(Cn1cnc2ccccc2c1=O)NCCC(=O)N1CCN(Cc2ccccc2)CC1,-1.0%,?,23.5%,-0.7%
O=C1c2ccccc2S(=O)(=O)N1CCCN1C(=O)c2ccccc2S1(=O)=O,·,·,8.3%,·
CO/N=C(\C)c1ncc(C(F)(F)F)cc1N1CCOCC1,0.8%,·,14.1%,5.6%
CC(C)Cn1cc(C(=O)NCc2cccs2)c2c3ccccc3n(C)c2c1=O,?,8.28µM*,8.4%,-9.8%
Brc1ccccc1C1=Nn2c(nnc2-c2ccco2)SC1,2.3%,-0.2%,3.2%,2.2%
CCCc1cc(=O)oc2cc(C)cc(OCC(=O)Nc3ccc(CN4CCOCC4)cc3)c12,?,8.28µM*,-2.0%,-2.2%
Cc1ccc(-c2csc(NC(=O)c3ccco3)n2)cc1C,20.5%,0.586µM*,-15.4%,-16.2%
CCCCN(CC)c1nc(N)c(C#N)c(CC#N)c1C#N,·,3.29µM*,5.6%,-0.8%
COCCn1c(SCC(=O)Nc2cccc(C(=O)OC)c2)nc2ccccc2c1=O,13.1µM*,49.4%,0.6%,2.5%
SMILES,Pf growth 48h,Pf growth 96h,AMA1-RON2 inh,SARS PLpro yeast
CC1CCC2(CC1)SCC(=O)N2c1ccc(F)cc1 (centres undefined),28.8%,10.6%,-12.8%,-4.0%
CN(C)/C(=N\S(=O)(=O)c1ccccc1)c1ccc(Cl)cc1,21.9%,2.3%,-16.4%,-0.5%
CC(=O)/C(=N/Nc1ccccc1[N+](=O)[O-])N1CCCc2ccccc21,?,?,8.91µM*,-2.2%
CC(C)(C)N(C(=O)Cn1nnc(-c2ccc(F)cc2)n1)C(C(=O)NC1CCCC1)c1ccncc1 (centres undefined),?,8.28µM*,-3.0%,-14.2%
COc1ccccc1/C=N/NC(=O)NC12CC3CC(CC(C3)C1)C2,?,2.4%,-5.9%,0.7%
CC(CS(=O)(=O)c1ccccc1[N+](=O)[O-])N1CCOCC1 (centres undefined),11.7µM*,18.7%,-2.5%,-0.2%
CCOC(=O)c1c(/N=C/c2cc(OC)cc([N+](=O)[O-])c2O)sc(C)c1C,12.7%,-29.7%,-2.5%,-53.4%
COc1ccccc1C=C1CCc2ccccc2C1=O,·,·,3.3%,·
Fc1ccccc1COc1ccc(Br)cc1CNCc1ccncc1,·,11.7µM*,0.5%,-30.6%
CCCC1c2ccc(C)n2CCN1C(=O)Nc1ccccc1Cl (centres undefined),?,2.62µM*,-3.5%,-3.5%
O=C(CCc1ccccc1Cl)Nc1ccc(S(=O)(=O)N2CCOCC2)cc1,-18.5%,?,2.9%,-1.8%
C/C(CC(=O)Nc1ccccn1)=N\NC(=O)c1cccc(C)c1,36.9%,11.7%,32.1%,-0.1%
O=S(=O)(Nc1cc(C(F)(F)F)ccc1N1CCOCC1)c1ccccc1,?,?,12.8%,0.8%
Cc1cccc(OCC(=O)Nc2ccc(CN3CCOCC3)cc2)c1C,-1.3%,?,16.2%,?
Cc1cc(C)nc(/N=C(\N)N(Cc2ccccc2)Cc2ccccc2)n1,?,10.4µM*,4.2%,-0.4%
O=C(Nc1ccc(F)cc1)Nc1sccc1-c1nc2ccccc2s1,8.28µM*,?,50.4%,0.6%
CCN1C(=NCCN2CCOCC2)N[C@@H](c2ccccc2)C(C(=O)OC)=C1C,2.6%,1.07µM*!,1.8%,2.9%
CCOC(=O)c1c(N2C(=O)C3C4C=CC(C4)C3C2=O)sc2c1CCC(C)C2 (centres undefined),1.0%,13.1µM*,1.0%,-8.6%
COc1cccc(C(=O)Nc2c3c(nn2-c2ccc([N+](=O)[O-])cc2)CS(=O)(=O)C3)c1,?,?,3.2%,-4.8%
CC(=O)Oc1c(C)c(C)c2c(c1C)CCC(C)(CCCC(C)CCCC(C)CCCC(C)C)O2 (centres undefined),0.4%,110.1%,27.8%,·
NNc1nc(N)c2c(n1)-c1ccccc1CC21CCCC1,10.4µM*,1.65µM*,-10.2%,-15.3%
CC(=O)Nc1cccc(NC(=O)CSc2ccc(-c3ccco3)nn2)c1,?,9.28µM*,-6.1%,2.3%
O=c1ccn(-c2cccc(C(F)(F)F)c2)nc1-c1ccn(-c2ccccc2F)n1,?,5.86µM*,-12.7%,7.4%
O=C(NCCCCCCNC(=O)c1ccccc1O)c1ccccc1O,8.28µM*,?,22.0%,-0.4%
Cc1cc(C)n(-c2nc(NCCC(C)C)c3c4c(sc3n2)COC(C)(C)C4)n1,·,3.7µM*,-13.5%,-7.1%
N#Cc1ccc(C(c2nnnn2C2CCCC2)N2CCC(Cc3ccccc3)CC2)cc1 (centres undefined),4.65µM*,143.2%,-8.3%,2.6%
CC(C)(C)n1nc2c(c1NC(=O)Cc1ccccc1)CS(=O)(=O)C2,8.5%,0.0%,-17.2%,-4.2%
O=C(Cn1nnc(-c2ccccc2Cl)n1)N/N=C/c1ccc(-c2cccc(Cl)c2)o1,-3.8%,15.1%,23.9%,-3.6%
